Experimental data taken from PubChem BioAssay AID493232 (The Scripps Research Institute Molecular Screening Center, 2011).
Screen size: about 1,800 compounds; about 860 (48%) were called active. No stated cut-off is given here; in the data, active means inhibition above about 17%; inactive means the rest. The set was probably picked from earlier hits. Only a sample is shown.

Experiment: signal inhibition in parental CHO-K1 cells, counter-screen for OX1R antagonist project, cell-based, HTRF (AID 493232);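 further: 0% = agonist challenge with vehicle and 100% = vehicle alone without agonist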
Settings: HTRF counterscreen, at 6.6 µM, active compounds read high

SMILES	inhibition
CC(C)(C)NC(=O)CN(C(=O)c1csnn1)c1ccccc1-c1ccccc1	1.93% (inactive)
CC(=O)c1cccc(NC(=O)C2CCCN2S(=O)(=O)c2cccc3nsnc23)c1 (stereo unspecified)	33% (active)
COCCNC(=O)Nc1ccc2nc(-c3ccco3)c(-c3ccco3)nc2c1	48.3% (active)
CC(=O)Nc1ccc(Nc2c([N+](=O)[O-])cc(S(C)(=O)=O)cc2[N+](=O)[O-])cc1	71% (active)
S=c1[nH]nc(-c2cc(-c3ccccc3)n[nH]2)n1/N=C/c1c2ccccc2cc2ccccc12	6.53% (inactive)
COC(=O)CNC(=O)c1ccc2c(c1)S(=O)(=O)c1ccccc1C2=O	70.6% (active)
CCC(=O)N(C)C(c1ccccc1Cl)c1nnnn1-c1c(C)cccc1C (stereo unspecified)	0.65% (inactive)
O=C(Nc1nnc(C2=COCCO2)o1)c1ccc([N+](=O)[O-])s1	52.2% (active)
COc1ccc(S(=O)(=O)NC(C)c2ccccc2)cc1C(=O)N1CCCCC1 (stereo unspecified)	-4.56% (inactive)
O=C(N/N=C/c1c(Cl)[nH]c2ccccc12)c1sc2ccccc2c1Cl	16% (inactive)
COc1cccc(N=c2oc3c(C)ncc(CO)c3cc2C(N)=O)c1	51.5% (active)
N#C/C(=C1\CCCN1)c1nc(-c2ccccc2)cs1	10.3% (inactive)
COc1ccccc1N1CC(C(=O)Nc2ccc(S(=O)(=O)N3CCOCC3)cc2)CC1=O (stereo unspecified)	8.11% (inactive)
N#CC(=C1SC=CS1)c1nc(-c2ccccc2)cs1	14.8% (inactive)
CC(NC(=O)c1cccc2ccccc12)c1ccc2c(c1)CCCC2 (stereo unspecified)	9.37% (inactive)
COc1cc2ccccc2cc1C(=O)Nc1ccc(N2CCOCC2)cc1	16.2% (inactive)
COc1cccc(C(=O)NC(=O)Nc2nc(C)cc(C(F)(F)F)n2)c1	0.24% (inactive)
Cc1c(/C=N\NC(=O)c2cc3ccccc3o2)c2ccccc2n1C	12.8% (inactive)
COc1ccc2oc(=O)c(C(=O)NCc3ccccn3)cc2c1	47.5% (active)
O=C(/C=C/c1ccco1)Nc1cccc(-c2nc3ccccc3[nH]2)c1	20.4% (active)
Cc1ccccc1S(=O)(=O)N1[C@@H](c2cccc(Cl)c2)C(C(=O)O)=CC[C@H]1c1ccc(Cl)cc1	12.8% (inactive)
CCn1c(O)c(N=NC2=NC(=O)CS2)c2cc(C)ccc21	21.8% (active)

SMILES	inhibition
Nc1nc(COC(=O)CCC(=O)c2ccc(Cl)cc2)nc(Nc2ccccc2)n1	-0.94% (inactive)
Nc1[nH][nH]c(=O)c1N=Nc1ccc2c(c1)OCO2	52.9% (active)
COc1ccc(N(C)C(=O)CCS(=O)(=O)c2cccc3nsnc23)cc1	56% (active)
Cc1cc(C(=O)NC2CCCc3c2cnn3-c2cccc(C)c2C)c(C)o1 (stereo unspecified)	9.36% (inactive)
Cc1cc(-c2ccc(C)c(S(=O)(=O)NC(C)Cc3ccco3)c2)on1 (stereo unspecified)	-2.9% (inactive)
N#Cc1nc(-c2cccc3ccccc23)oc1N	-17.8% (inactive)
O=C(Nc1ccc2sc3ccccc3c(=O)c2c1)c1ccccc1Cl	-3.67% (inactive)
CCOc1ccc(NC(=O)CCS(=O)(=O)c2cccc3nsnc23)cc1	35.3% (active)
O=C(Oc1ccccc1C(=S)N1CCCCC1)c1cc([N+](=O)[O-])cc([N+](=O)[O-])c1	56.2% (active)
O=C(NCc1ccco1)C1CCCN(S(=O)(=O)c2cccc3nonc23)C1 (stereo unspecified)	19.7% (active)
O=C(O)CCC(=O)Nc1nc2ccc([N+](=O)[O-])cc2s1	47.7% (active)
COc1ccc2[nH]c(=O)c(CNc3ccc(C)c(C)c3)cc2c1	33.7% (active)
O=C(Nc1ccccc1Cl)/C(Cl)=C(\Cl)S(=O)c1ccccc1 (stereo unspecified)	-27.6% (inactive)
O=C(c1ccncc1)c1ccc([N+](=O)[O-])cc1	68.8% (active)
C[n+]1ccccc1C1CCCC/C1=N\Nc1ccc([N+](=O)[O-])cc1[N+](=O)[O-] (stereo unspecified)	9.46% (inactive)
COc1cc(C(=S)N2CCOCC2)cc(OC)c1OC(=O)c1ccc([N+](=O)[O-])cc1[N+](=O)[O-]	8.29% (inactive)
O=C(OC1CCOC1=O)c1ccc(-c2nc3ccccc3s2)s1 (stereo unspecified)	28.1% (active)
Cc1oc2c(c1C(=O)N1CCOCC1)C(=O)c1ccccc1C2=O	104% (active)
CCn1c(=N)c(C(=O)NCCCOC)cc2c(=O)n3cccc(C)c3nc21	83.9% (active)
O=C(N/N=C/c1sc(N2CCCCC2)nc1-c1cccs1)c1cccnc1	6.55% (inactive)
CCOc1cc(/C=C(\C#N)c2nc(-c3cccs3)c(NC(C)=O)s2)ccc1O	2.21% (inactive)
O=C(NC(Cc1c[nH]c2ccccc12)C(=O)N/N=C/c1ccc(Br)cc1)c1cccs1 (stereo unspecified)	3.77% (inactive)

SMILES	inhibition
O=C(Cc1ccccc1)N1CCN(S(=O)(=O)c2ccc([N+](=O)[O-])cc2)CC1	28.9% (active)
COc1cccc(/C=N/NC(=O)c2[nH]nc3c2CCc2ccccc2-3)c1O	-15.5% (inactive)
COc1cc(OC)c(NC(=O)c2ccc(Br)o2)cc1Cl	8.45% (inactive)
Nc1ccc2nc3c(=O)[nH]c(=S)[nH]c3nc2c1	77% (active)
CCn1c(SCC(=O)c2ccc3ccccc3c2)nnc1-c1cccs1	7.75% (inactive)
Cc1cccn2c(=O)c3cc(C#N)c(=NC(=O)c4cccnc4)n(CC4CCCO4)c3nc12 (stereo unspecified)	46.1% (active)
Cc1ccc2c(c1)nnc1nnc(SCC(=O)O)n12	113% (active)
COc1ccc(CCn2c(NCCCN3CCOCC3)nc3c2c(=O)[nH]c(=O)n3C)cc1	-0.46% (inactive)
CCn1c(C)nc2c1C(=O)c1ccccc1C2=O	97.1% (active)
Cn1c(N)c(C(=O)COC(=O)c2ccc3ccccc3c2)c(=O)n(C)c1=O	9.11% (inactive)
COc1cccc(/C=N/Nc2cc(C)nc(-c3ccccc3O)n2)c1O	15.3% (inactive)
CC(C)(C)NC(=O)Cn1cnc2cc([N+](=O)[O-])ccc2c1=O	73.7% (active)
COc1ccc(CCNC(=O)/C(C#N)=C2\N=C(NC(=O)c3cccs3)c3ccccc32)cc1	24% (active)
Cc1cc(C)cc(NC(=O)C2CCCN2S(=O)(=O)c2cccc3cccnc23)c1 (stereo unspecified)	-5.63% (inactive)
NS(=O)(=O)c1ccc(CCNC(=O)c2ccc([N+](=O)[O-])cc2[N+](=O)[O-])cc1	76.4% (active)
COC(=O)N/N=C/c1c[n+]([O-])c2ccccc2[n+]1[O-]	97.3% (active)
Nc1nc(-c2sc3nc4c(cc3c2N)CCCC4)nc(N2CCOCC2)n1	16.2% (inactive)
C/C(N)=C(/C#N)C(=O)COC(=O)c1cc(-c2ccc(C)cc2)nc2ccccc12	6.3% (inactive)
COCCCNC(=S)NC(=O)c1ccc([N+](=O)[O-])cc1	29.9% (active)
CCOc1ccc(/C=C/C(=O)OCC(=O)c2ccccc2OC)cc1OC	7.57% (inactive)
CC(=O)Oc1ccc(C(C)=O)c2c1OCCO2	0.1% (inactive)
CC(=O)N/N=C/c1cc2c(cc1[N+](=O)[O-])OCO2	60.3% (active)

SMILES	inhibition
CN1CCN(/N=C/c2ccc(-c3ccc([N+](=O)[O-])cc3)o2)CC1	34% (active)
c1ccc(-c2nc(NCc3ccco3)c3ccccc3n2)cc1	8.16% (inactive)
C=CCn1c(SCC(=O)Nc2nc3ccccc3s2)nnc1-c1ccccc1O	-0.28% (inactive)
CC(C)CC[n+]1ccn(C2=C([O-])c3ccccc3C(=O)/C2=N\S(=O)(=O)c2ccccc2)c1	100% (active)
Cc1cccc(NS(=O)(=O)c2cccc(C(=O)NNC(=O)c3ccccc3O)c2)c1	4.72% (inactive)
COc1ccc(N2CC(C(=O)NCCN3C(=O)S/C(=C\c4cccnc4)C3=O)CC2=O)c(OC)c1 (stereo unspecified)	56.9% (active)
O=C(CN1C(=O)c2cccc3cccc(c23)C1=O)N1CCCCC1	50% (active)
Cc1cccc(NC(=O)Nc2cccc(Oc3c(F)c(F)c(F)c(F)c3F)c2)c1	14.7% (inactive)
O=C(Nc1nnc(-c2ccccc2)o1)c1cc(-c2cccs2)nc2ccccc12	-1.4% (inactive)
COc1cccc(/C=C/c2ccc3ccccc3n2)c1OC(C)=O	11.5% (inactive)
Cc1ccc(Nc2nc(CSc3nnnn3-c3ccccc3)cc(=O)[nH]2)cc1	1.23% (inactive)
COc1ccc2sc(-c3ccc(N(C)C)cc3)c(C#CCO)c2c1	14.2% (inactive)
COC(=O)c1sccc1NC(=O)CSc1ccccc1NS(=O)(=O)c1cc(Cl)ccc1Cl	12.9% (inactive)
Cn1cnnc1Sc1ccc(S(C)(=O)=O)cc1[N+](=O)[O-]	50.5% (active)
Cc1ccc([C@@H]2CC=C(C(=O)O)[C@H](c3cccc(Cl)c3)N2S(=O)(=O)c2ccc(C)cc2)cc1	4.59% (inactive)
CCOc1ccc(CCNC(=O)C(CC)n2nc(C)n3c(cc4sccc43)c2=O)cc1OCC (stereo unspecified)	7.91% (inactive)
CSCCC(NC(=O)c1cc([N+](=O)[O-])cc([N+](=O)[O-])c1)c1nc2ccccc2[nH]1 (stereo unspecified)	24.7% (active)
Cc1cc(=O)oc(C)c1C(=O)NCCN(C)Cc1ccccc1	4.29% (inactive)
CN(C(=O)CSc1nnc(-c2n[nH]c3ccccc23)o1)c1ccccc1	-4.39% (inactive)
O=C(Nc1cccc2cccnc12)c1cccc(N2C(=O)CCC2=O)c1	8.23% (inactive)
